Assay results published in PubChem BioAssay AID1159580 (chemical genetic matrix, 2015).
The campaign covered roughly 5,500 compounds. About 2,000 (36%) were called active. Not shown: some 18% with an inconclusive outcome. Rule as the data show it: active = normalized growth mostly below about 0.91 (no sharp cut-off); inconclusive = no clear call, values can overlap the other calls; inactive = mostly above about 0.92. The list shows a part of the results.

Experiment: chemical genetic growth profiling, strain panel (AID 1159580);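 also: tested at 20 µM; growth read once vehicle control cultures reached saturation at 30 °C; 1 = growth at the plate median or of vehicle wells; lower values mean less growth of the strain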
Conditions: S. cerevisiae deletion strains, growth OD

Measured: normalized growth

Cc1cc(N=Cc2cc(Cl)cc(Cl)c2O)no1
active: locus YDL214C, strain PRR2, hits give low values 0.561 | locus YDR477W, strain SNF1, hits give low values 0.526 | locus YER123W, strain YCK3, hits give low values 0.307 | locus YER133W, strain GLC7, hits give low values 0.576 | locus YFR019W, strain FAB1, hits give low values 0.517 | locus YGR040W, strain KSS1, hits give low values 0.574 | locus YGR052W, strain FMP48, hits give low values 0.504 | locus YGR092W, strain DBF2, hits give low values 0.187 | locus YHR030C, strain SLT2, hits give low values 0.26 | locus YHR079C, strain IRE1, hits give low values 0.249 | locus YHR082C, strain KSP1, hits give low values 0.493 | locus YHR205W, strain SCH9, hits give low values 0.407 | locus YJL095W, strain BCK1, hits give low values 0.259 | locus YJL157C, strain FAR1, hits give low values 0.478 | locus YJR066W, strain TOR1 (second series), hits give low values 0.565 | locus YJR066W, strain TOR1, hits give low values 0.387 | locus YKL048C, strain ELM1, hits give low values 0.651 | locus YKL067W, strain YNK1, hits give low values 0.521 | locus YKL101W, strain HSL1, hits give low values 0.5 | locus YKL203C, strain TOR2, hits give low values 0.613 | locus YLR113W, strain HOG1, hits give low values 0.337 | locus YLR133W, strain CKI1, hits give low values 0.486 | locus YLR403W, strain SFP1, hits give low values 0.375 | locus YML070W, strain DAK1, hits give low values 0.372 | locus YMR205C, strain PFK2 (second series), hits give low values 0.514 | locus YNL020C, strain ARK1, hits give low values 0.462 | locus YNL183C, strain NPR1, hits give low values 0.429 | locus YNL307C, strain MCK1 (second series), hits give low values 0.37 | locus YOL136C, strain PFK27, hits give low values 0.349 | locus YOR061W, strain CKA2, hits give low values 0.32 | locus YOR119C, strain RIO1, hits give low values 0.571 | locus YOR231W, strain MKK1, hits give low values 0.272 | locus YPL031C, strain PHO85, hits give low values 0.483 | locus YPL153C, strain RAD53, hits give low values 0.405 | locus YPL204W, strain HRR25, hits give low values 0.467 | locus YPL256C, strain CLN2, hits give low values 0.343
inactive: locus YAR019C, strain CDC15, hits give low values 0.945 | locus YBL105C, strain PKC1, hits give low values 0.964 | locus YBR135W, strain CKS1, hits give low values 0.971 | locus YBR136W, strain MEC1, hits give low values 0.953 | locus YBR160W, strain CDC28, hits give low values 0.964 | locus YDL017W, strain CDC7, hits give low values 0.968 | locus YDL028C, strain MPS1, hits give low values 0.95 | locus YDL101C, strain DUN1, hits give low values 0.965 | locus YDL108W, strain KIN28, hits give low values 0.957 | locus YDL132W, strain cdc53, hits give low values 0.975 | locus YDR052C, strain DBF4, hits give low values 0.972 | locus YDR054C, strain cdc34, hits give low values 0.965 | locus YDR226W, strain ADK1, hits give low values 0.974 | locus YFL009W, strain cdc4, hits give low values 0.97 | locus YFL029C, strain CAK1, hits give low values 0.958 | locus YFR003C, strain YPI1, hits give low values 0.95 | locus YFR028C, strain CDC14, hits give low values 0.971 | locus YIL147C, strain SLN1, hits give low values 0.946 | locus YJL128C, strain PBS2, hits give low values 0.952 | locus YJR016C, strain ILV3, hits give low values 0.973 | locus YKL193C, strain SDS22, hits give low values 0.971 | locus YMR001C, strain CDC5, hits give low values 0.963 | locus YMR277W, strain FCP1, hits give low values 0.968 | locus YNL006W, strain LST8, hits give low values 0.969 | locus YNL161W, strain CBK1, hits give low values 0.967 | locus YNL207W, strain RIO2, hits give low values 0.977 | locus YNL222W, strain SSU72, hits give low values 0.96 | locus YOL078W, strain AVO1, hits give low values 0.967 | locus YOR329C, strain SCD5, hits give low values 0.952 | locus YPL209C, strain IPL1, hits give low values 0.969 | locus YPR025C, strain CCL1, hits give low values 0.969 | locus YPR106W, strain ISR1, hits give low values 0.976 | locus YPR111W, strain DBF20, hits give low values 0.972 | strain NNK1, hits give low values 0.965 | strain TSCII, hits give low values 0.96
